# TrxR1 substrate – substrates of rat thioredoxin reductase 1 | Potency, µM (top dose mostly 114 µM), without a hit: top-dose activity change, negative = substrate turnover | purified TrxR1 substrate turnover, NADPH consumption readout | hit rate 0.01% among 390,000 | O89049; note: potency is the fitted concentration of half-maximal effect; nearly all actives have a fitted effect of over 50% in size
#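 Rat TrxR1, dispensed at 90 nM, was prereduced with 400 uM NADPH (final) for 5 min at ~22 deg C, then incubated with compound 15 min before 400 uM selenite. A first-read NADPH fluorescence drop versus no-compound background flagged substrates.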
# rTrxR1 inhibitor – rat TrxR1 inhibition | Potency, µM (highest dose often 114 µM), for inactives: top-dose activity change, negative = inhibition, hits mostly inhibitors | O89049 | AID 588453 | recombinant rTrxR1, NADPH fluorescence consumption, selenite substrate | hit rate 1% among 390,000; note: potency is the fitted concentration of half-maximal effect; nearly all actives have a fitted effect of over 65% in size
#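 Rat TrxR1 (90 nM in the dispensed reagent) was pre-reduced with 400 uM NADPH for 5 min at room temperature, then incubated with compound for 15 min. After 400 uM selenite was added, NADPH fluorescence (Ex 340/Em 450 nm) was followed for 8 min.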
# GALK inh – blocks human galactokinase activity | P51570 | Purified GALK, Kinase-Glo residual ATP luminescence | Potency, µM (doses to about 57.5 µM), for inactives: at the top dose activity change, negative = inhibition, hits mostly inhibitors | hit rate 0.007% among 270,000 | AID 1868; note: potency is the fitted concentration of half-maximal effect
#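 ATP-depletion format; final 35 uM ATP, 100 uM D-galactose, 5 nM enzyme; pH 8.0 HEPES/Mg2+ buffer; 60 min RT; luminescence read 10 min after detection reagent.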
# PI4K2A block – blocks human PI4K2A kinase activity | Q9BTU6 | purified PI4K2A, ADP-Glo luminescence, 1 h; active compounds read low | activity change, negative = inhibition, % at 76.9 µM | hit rate 0.13% among 420,000; in the data active = activity change below about -50%; inconclusive = mostly about -30% to -49%;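 note: -100% = wells without enzyme as full effect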
#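 ADP-Glo luminescence measured ADP generated by PI4K2A enzyme (4 ug/mL before mixing) with 1.2 mM PI substrate (pre-mix) and 300 microM ATP (pre-mix). Tris pH7.5 buffer with MgCl2, Triton X-100; 1 h reaction at ambient temperature.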
# PKM2 activator – increases activity of human pyruvate kinase M2. P14618. purified PKM2, Kinase-Glo ATP luminescence, activation; response scale: 0% is enzyme alone, no compound. Potency, µM (series often up to 57.5 µM), without a hit: at the top dose activation, most hits filed as activators. hit rate 0.34% among 260,000. AID 1631; note: potency is the fitted concentration of half-maximal effect; nearly all actives have a fitted effect of over 55% in size
# Target sequence (P14618 whole entry, looked up): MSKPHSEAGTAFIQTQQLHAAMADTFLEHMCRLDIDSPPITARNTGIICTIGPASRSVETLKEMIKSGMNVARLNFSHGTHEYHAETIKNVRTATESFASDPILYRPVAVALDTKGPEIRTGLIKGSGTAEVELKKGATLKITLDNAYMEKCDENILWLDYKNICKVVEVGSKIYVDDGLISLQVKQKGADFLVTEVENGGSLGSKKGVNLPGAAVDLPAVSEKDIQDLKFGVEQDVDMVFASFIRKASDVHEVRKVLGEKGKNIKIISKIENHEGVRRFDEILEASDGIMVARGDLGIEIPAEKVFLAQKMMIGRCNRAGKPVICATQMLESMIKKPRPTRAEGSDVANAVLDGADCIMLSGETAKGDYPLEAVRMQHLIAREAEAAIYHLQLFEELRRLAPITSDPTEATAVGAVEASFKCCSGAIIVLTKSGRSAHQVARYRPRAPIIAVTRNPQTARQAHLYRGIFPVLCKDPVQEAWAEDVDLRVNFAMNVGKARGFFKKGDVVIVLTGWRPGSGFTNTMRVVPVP
#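 ATP formation by purified human PK-M2, quantified via coupled luciferase luminescence after 1 h at room temperature with 0.1 mM ADP and 0.5 mM PEP final.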
# * marks the source's active call; other numbers are inactive results; ? = inconclusive; / = no result shown; ! = not confirmed by another sample; [ ] = another dose, or the depositor's remark. Most compounds without a hit are left out; they make up all but 1.2% or so of the library. Unless noted, calls come from the whole dose curve; as a rule, active = well fitted curve in the direction sought with a large enough effect; inconclusive = small, poorly fitted or top-dose-only effect, or another doubt; inactive = no such curve, though single readings can be large; an effect the other way counts as inactive or inconclusive. Unless noted, % is set by controls: 0 for no effect and ±100 for the full control effect.
SMILES,TrxR1 substrate,rTrxR1 inhibitor,GALK inh,PI4K2A block,PKM2 activator
CCN(CC)CC(=O)Nc1c(C)cccc1C(=O)OC,/,/,/,2.0,/
COc1cc2nc(CCNCc3ccccc3)nc(NC3CCN(C)CC3)c2cc1OC,-4.4%,?,/,/,/
COc1ccc(NC(=S)NC(NC(=O)CCl)C(Cl)(Cl)Cl)c([N+](=O)[O-])c1 (stereo unspecified),0.9%,10µM*,0.3%,-20.9,5.3%
Cc1cc(=S)cc(C)n1CCCO,-12.2%,12.6µM*,0.5%,-0.5,-1.4%
CCc1ccc(CCC(=O)Nc2nccs2)o1,-0.8%,-17.7%,-4.1%,-6.3,-2.0%
O=c1cc(CSc2nnc(COc3ccccc3Cl)o2)nc2sccn12,5.8%[57.1 µM],6.1%,-0.6%,-1.2,25.1µM*
COc1cccc(CNC(=O)[C@H](C)NC(=O)C2CCN(S(=O)(=O)c3ccccc3)CC2)c1,-5.5%,-6.4%,-1.5%,-2.2,-11.4%[0.46 µM]
Cn1cccc1C(=O)N1CCN(S(=O)(=O)c2cccs2)CC1,/,/,/,-3.1,/
Cc1ccc(OCC(=O)N/N=C/C=C/c2ccco2)cc1C,-11.8%,39.8µM*,-0.9%,-19.4,26.2%
O=C(CCl)N(C/C=C/c1ccccc1)c1ccc2c(c1)OCCO2,1.5%[57.1 µM],7.94µM*,0.8%,3.2,-1.7%
C[C@H]1[C@@H](OC(=O)Nc2ccccc2Cl)CC[C@@]23CCCN2C(=O)CCC[C@@H]13,/,/,/,3.4,/
Cc1ccc(C(=O)Oc2oc(-c3ccccc3)nc2C=Nc2ccc(N(C)C)cc2)cc1,-1.0%,?,-0.7%,15.8,-12.5%
CC1=CN2C(=N)/C(=C/c3ccc([N+](=O)[O-])o3)C(=O)N=C2S1,-16.5%,2.51µM*,2.9%,-19.0,0.5%
COC(=O)CCSc1cc(NCCCOC(C)=O)c([N+](=O)[O-])c2nonc12,-14.9%,3.16µM*,/,/,/
Nc1c(N(CCO)C(=O)/C=C/c2ccco2)c(=O)[nH]c(=O)n1Cc1ccccc1,-5.6%,20µM*,1.6%,-0.4,-2.0%
C=C(CN(C)C)C(=O)c1ccc2c(c1)OCO2,-7.6%,1.58µM*,/,4.5,/
CC(C)Cc1ccc(C(C)/C=C2/CCC(CN3CCCCC3)C2=O)cc1 (stereo unspecified),-9.7%,3.55µM*,/,18.8,/
CN1CCN(C2=C(Cl)C(=O)c3ccccc3C2=O)CC1,-4.0%[57.1 µM],?,/,-55.0*,/
Oc1c(CN2CCOCC2)cc(CN2CCOCC2)c(O)c1O,1.9%[57.1 µM],-67.0%[57.1 µM],/,-8.7,/
O=C1/C(=C/N(C(=O)c2ccco2)c2ccc(Cl)cc2)Sc2ccccc21,-7.2%,39.8µM*,4.7%,-18.2,-2.9%
Cc1ccc2cc(C3C(C#N)=C(N)Oc4c3ccc3cccnc43)c(=O)[nH]c2c1 (stereo unspecified),-0.1%[57.1 µM],12.6µM*,1.9%,3.5,?
O=c1c2cc3ccccc3n2cnn1Cc1ccccc1F,6.8%,1.9%[57.1 µM],2.1%,-2.6,6.9%
COc1ccc(C2(C(=O)c3ccccc3)C(=O)c3ccccc3C2=O)cc1,3.0%,2.24µM*,3.5%,2.4,-10.0%
C/C(=C\C(=O)c1cccnc1)Nc1ccc(O)cc1,-10.8%,-19.6%,-2.6%,-60.7*,2.0%
CCOC(=O)c1c(S(=O)(=O)N2CCCC(C(=O)N3CCN(c4ccc(F)cc4)CC3)C2)c(C)n(C)c1C (stereo unspecified),-2.2%[57.1 µM],15.6%[57.1 µM],/,3.4,/
SMILES,TrxR1 substrate,rTrxR1 inhibitor,GALK inh,PI4K2A block,PKM2 activator
COc1cc(CN2c3ccccc3C(=O)CS2(=O)=O)cc(OC)c1,5.9%,?,/,1.2,/
CCC(=O)N1CCc2cc(S(=O)(=O)N(C)c3cccc(C)c3)ccc21,-2.2%,8.0%,/,-2.3,/
COc1ccc(C(=O)COC(=O)Cn2nnc3ccccc32)cc1Br,1.0%,15.5%,-4.5%,-2.5,-1.2%
COC1=C(Br)C(=O)c2ncccc2C1=O,5.4%[11.4 µM],?,/,-55.1*,/
CCCC(=O)OCCNc1cc(Sc2nc3ccccc3[nH]2)c2nonc2c1[N+](=O)[O-],-4.2%,1µM*,1.2%,3.3,?
O=C1/C(=C/c2ccccn2)COc2ccccc21,-14.0%[57.1 µM],22.4µM*,0.1%,-0.8,-4.1%
O=[N+]([O-])c1c(Nc2ccc(O)cc2)cc(Cl)c2nonc12,3.1%[57.1 µM],?,-6.4%,-16.0,/
CCc1cccc(NC(=O)CSC2=NS(=O)(=O)c3ccccc32)c1,3.2%[57.1 µM],3.16µM*,1.7%,-8.0,13.0%
O=C(Nc1ccccc1N1CCOCC1)c1ccccc1[N+](=O)[O-],0.4%,8.4%,-3.1%,-3.0,-1.8%
CCOc1cccc(C2C(C#N)=C(N)Oc3cc(C)[nH]c(=O)c32)c1OCC (stereo unspecified),0.0%,26.5%,4.7%,-2.7,0.6%
CC(=O)N(C1CC(C)C(C#N)(C#N)C1(C#N)C#N)N(C)C (stereo unspecified),12.1%[57.1 µM],1.58µM*,-1.1%,-7.2,?
COc1ccc(C(c2c(C)[nH]n(C(N)=S)c2=O)C(C#N)C#N)cc1 (stereo unspecified),-25.8%[11.4 µM],?,-2.7%,25.0,7.9%
O=C(NCCc1c[nH]c2ccccc12)OCc1cn(Cc2cccc(F)c2F)nn1,/,/,/,0.4,/
CC1=C(C(=O)Nc2cccc(C(F)(F)F)c2)C(c2ccccn2)n2ncnc2N1 (stereo unspecified),1.2%[57.1 µM],15.7%[57.1 µM],/,-1.3,/
CCOc1ccccc1N/C(=C(/C(Cl)=C(Cl)Cl)[N+](=O)[O-])n1cncn1,-14.1%,22.4µM*,1.1%,9.2,4.5%
CC(=O)N1CCCc2cc(S(=O)(=O)N3CCCC(C(=O)Nc4cccc(Cl)c4C)C3)ccc21 (stereo unspecified),2.6%[57.1 µM],30.5%[57.1 µM],/,-0.7,/
Cc1ccc(C(=O)Oc2oc(-c3ccco3)nc2C=Nc2ccc(Cl)cc2)cc1,-2.2%,1.78µM*,-5.1%,-3.5,0.7%
Cc1ccc(-c2nc3cnccn3c2Nc2ccccc2)o1,12.5%,39.8µM*,1.7%,-0.7,27.1%
O=[N+]([O-])c1ccccc1NCCNS(=O)(=O)c1ccc(Cl)cc1,5.4%,12.1%,1.1%,0.5,2.0%
Cc1nc2cc(Cl)c(Cl)cc2n1CCCO,-1.0%[57.1 µM],3.7%[57.1 µM],2.3%,-0.5,1.4%
CN(Cc1ccccc1)S(=O)(=O)c1cccc(C(=O)OCc2cccc(C(F)(F)F)c2)c1,/,/,/,1.9,/
COc1ccc(/C=C/c2sc3ccccc3[n+]2CCCCI)cc1OC,-17.0%,?,/,/,/
CC(/C=N/NC(=O)Cc1cccn1C)=C\c1ccccc1,-6.8%,50.1µM*,0.7%,1.1,-2.3%

# Source: PubChem BioAssay (National Center for Advancing Translational Sciences (NCATS))
